High-throughput results: PubChem BioAssay, National Center for Advancing Translational Sciences (NCATS)
Sampled rows, rich in hits. Any-hit rate of the full collection: about 7.3%.
SMN2 splice up: increases expression of the SMN2 splice variant. HEK293 SMN2-luciferase splicing reporter, luminescence, 30-36 h. Potency, µM (titrated, usually from 46.1 µM), most hits filed as activators. hit rate 2.8% among 210,000. AID 1458; further: nearly all actives have a fitted effect of over 55% in size
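qHTS luciferase splicing reporter: luminescence rises when SMN2 exon 7 is included in transfected HEK293 cells. Compound exposure lasted 30-36 h at 37C, with 4.5 mM final sodium butyrate as control, followed by a ONE-Glo read.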
NPC1 promoter act: activates the NPC1 promoter; Huh7 NPC1 promoter luciferase reporter, 24 h; Potency, µM (titrated, usually from 9.22 µM), most hits filed as activators; hit rate 2.4% among 320,000; AID 485313; further: nearly all actives have a fitted effect of over 60% in size
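Compounds in DMSO were transferred onto Huh7 NPC1-luciferase reporter cells pre-incubated 2 h; after 24 h at 37 °C, Amplite reagent was dispensed and luminescence recorded 10 min later.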
ELG1 genotoxic: inducers of genotoxicity in HEK293T ELG1-luciferase cells. HEK293T ELG1-luciferase reporter, luminescence, 16 h. Potency, µM (top dose mostly 46 µM), usual class: activators. hit rate 1.3% among 330,000; further: nearly all actives have a fitted effect of over 60% in size
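Step 1: seed 2,000 HEK293T ELG1-luciferase cells per well. Step 2: add compound or DMSO, incubate 16 hr at 37 °C. Step 3: ONE-Glo, 30 min at room temperature, read luminescence.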
Rab9 prom act: activators of Rab9 promoter. hit rate 2.8% among 320,000. Huh7 Rab9 promoter-luciferase reporter, luminescence, 24 h. Potency, µM (titrated, usually from 9.22 µM), hits mostly activators; further: nearly all actives have a fitted effect of over 60% in size
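Huh7 cells stably carrying Rab9 promoter–luciferase reporter, plated 1500 cells/well, compound added after 2 h and incubated 24 h at 37 °C; luciferase luminescence then read after 10 min with detection reagent.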
uPA generation: blocks generation of uPA at the cell surface; cell surface uPA generation assay, qHTS; Potency, µM (top dose mostly 38.3 µM), actives largely listed as inhibitors; hit rate 0.31% among 330,000; active means well fitted inhibition curve with a large enough effect; inconclusive means small, poorly fitted or top-dose-only effect; inactive means no such curve, though single readings can be large or run the other way; tested in mouse RAW 264.7 cells; further: nearly all actives have a fitted effect of over 55% in size
FLuc counter: counter-screen for miR-21 project: firefly luciferase inhibitors or activators; P08659; purified FLuc, Km substrates, luminescence inhibition; Potency, µM (top dose mostly 57.5 µM), hits mostly inhibitors; hit rate 6.9% among 360,000; AID 588342; further: nearly all actives have a fitted effect of over 55% in size
Target sequence (P08659 whole entry, looked up): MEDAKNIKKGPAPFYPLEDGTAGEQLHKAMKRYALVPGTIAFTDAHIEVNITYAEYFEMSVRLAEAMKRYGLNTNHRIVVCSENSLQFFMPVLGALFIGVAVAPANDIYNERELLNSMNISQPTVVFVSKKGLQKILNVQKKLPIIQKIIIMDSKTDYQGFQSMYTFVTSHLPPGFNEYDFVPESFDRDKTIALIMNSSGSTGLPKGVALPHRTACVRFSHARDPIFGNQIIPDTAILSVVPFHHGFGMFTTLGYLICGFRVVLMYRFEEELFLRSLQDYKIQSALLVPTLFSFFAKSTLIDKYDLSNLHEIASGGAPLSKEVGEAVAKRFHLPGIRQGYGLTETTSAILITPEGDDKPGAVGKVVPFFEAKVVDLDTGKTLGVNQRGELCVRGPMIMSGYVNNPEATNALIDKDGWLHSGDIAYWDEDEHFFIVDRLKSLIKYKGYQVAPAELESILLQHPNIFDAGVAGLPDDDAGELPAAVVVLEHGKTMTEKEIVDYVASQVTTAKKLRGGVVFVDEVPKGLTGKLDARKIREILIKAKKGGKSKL
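Purified P. pyralis luciferase (10nM final) with 10uM D-luciferin and 10uM ATP (Km levels) in 50mM Tris acetate pH 7.5, 10mM Mg acetate, 0.01% Tween-20, 0.05% BSA; qHTS 6-point titration, ~60 µM downward; luminescence read.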
A number is an active result; i = inactive; ? = inconclusive; nt = no result given. Unless noted, the call rests on the fitted dose curve; in most records, active means well fitted curve in the direction sought with a large enough effect; inconclusive means small, poorly fitted or top-dose-only effect, or another doubt; inactive means no such curve, though single readings can be large; an effect the other way counts as inactive or inconclusive.

SMILES	SMN2 splice up	NPC1 promoter act	ELG1 genotoxic	Rab9 prom act	uPA generation	FLuc counter
COc1ccc(NC(=O)c2cc3ccccc3oc2=O)c(OC)c1	nt	2.8µM	?	2.8µM	i	?
CCCCCc1nnc(N)s1	i	i	i	i	nt	i
NC(=O)CSc1nnc(-c2ccc3c(c2)OCO3)o1	13µM	2.8µM	?	2.5µM	i	15µM
Cc1nc2sc(C(=O)c3ccccc3)c(N)c2c(C)c1C	i	i	i	i	i	?
CC(C)c1nn2c(=O)cc(COC(=O)c3ccccc3NC(=O)c3cccs3)nc2s1	nt	nt	nt	nt	nt	i
COc1ccc(-c2cnnc(N/N=C/c3ccc(C)o3)n2)cc1	i	i	i	i	i	i
CC(C)CC(=O)Nc1ncc([N+](=O)[O-])s1	nt	i	i	i	i	?
O=C1/C(=C/c2cccnc2)CC/C1=C\c1cccnc1	i	i	i	i	i	?
Cc1ccc(S(=O)(=O)c2cn(CC(=O)Nc3cccc(C)c3)c3cc4c(cc3c2=O)OCO4)cc1	i	nt	nt	nt	nt	i
NC(=S)N/N=C/c1ccccc1OC(=O)/C=C/c1ccccc1	nt	i	i	i	?	27µM
O=C(O)COc1ccc(/C=N/NC(=O)/C(=C/C=C/c2ccccc2)NC(=O)c2ccccc2)cc1	nt	i	i	i	i	21µM
CCOc1ccc(NC(=O)c2ccc(NCC(=O)N3CCCCCC3)cc2)cc1	i	i	i	i	?	11µM
NS(=O)(=O)c1cccc(NC(=O)COC(=O)CNC(=O)c2ccc(-c3ccccc3)cc2)c1	nt	i	i	i	i	6.7µM
Cc1ccccc1NC(=O)c1cccc(C(F)(F)F)c1	i	i	i	i	i	i
CCCC(=O)Nc1cc2nn(-c3ccc(OC)cc3)nc2cc1C	i	nt	nt	nt	nt	?
C/C(=C\C(=S)Nc1ccccc1)Nc1ccccc1	i	i	i	i	i	3.8µM
O=C(Nc1nnc(-c2cccs2)o1)c1cccc(Oc2ccccc2)c1	i	i	i	i	?	i
O=C(Nc1ccncc1)Nc1cccc(Cl)c1Cl	nt	i	i	i	i	?
COc1ccc(S(=O)(=O)c2c(Nc3ccc(C)cc3)sc(C(=O)c3ccc4c(c3)OCO4)c2N)cc1	nt	nt	nt	nt	nt	i
Cc1ccc(C)c(OCc2nc(-c3cccnc3)no2)c1	nt	i	i	i	i	?
CC(C)(C)C1CCc2c(sc3c2C(=O)NC(c2ccco2)N3)C1 (stereo not drawn)	13µM	?	i	2.5µM	i	3µM
CN1CCCC1CCNc1ccc2oc3ccccc3c(=O)c2c1 (stereo not drawn)	nt	i	?	i	?	4.78µM
CN1/C(=C\C(=O)c2cccnc2)Sc2ccccc21	14µM	2.5µM	?	2.2µM	i	9.5µM
COc1ccc(C(=O)c2sc(NC(C)C)nc2N)cc1OC	i	i	i	i	i	i
O=C(/C=C/c1ccccc1)COC(=O)c1ccccc1	nt	nt	nt	nt	i	nt
SMILES	SMN2 splice up	NPC1 promoter act	ELG1 genotoxic	Rab9 prom act	uPA generation	FLuc counter
O=C(O)CSc1nc2sc3c(c2c(=O)n1Cc1ccccc1)CCCCC3	nt	i	?	i	i	?
CC(C)C(=O)Nc1ccc(NC(=O)c2ccc3c(c2)OCO3)cc1	nt	i	?	i	i	i
O=C(O)c1cccc(NC(=O)c2cn(-c3ccccc3)nc2-c2cc3ccccc3o2)c1	i	i	i	i	i	4.3µM
COC(=O)C1C(=O)C(C(=O)/C=C/c2ccco2)C(=O)CC1(C)C (stereo not drawn)	i	nt	nt	nt	nt	nt
Cc1c(CNCCc2ccccc2Cl)c(C(=O)O)c(C)n1-c1ccccc1	nt	i	i	i	i	i
CC(=O)c1ccc(NC(=O)c2nc(-c3ccccc3)n(-c3ccc(C)cc3)n2)cc1	nt	nt	nt	nt	nt	15µM
COc1ccc(NC(=S)N/C(=N/CS(=O)(=O)c2ccccc2)c2ccccc2)cc1	i	2.8µM	?	?	i	2.7µM
CCc1ccc(S(=O)(=O)c2n[nH]n3c2nc(=O)c2ccccc23)cc1	i	i	i	i	i	i
CC(Sc1nc2ccccc2[nH]1)C(=O)Nc1ccc2c(c1)OCCO2 (stereo not drawn)	i	i	i	i	i	21µM
COCC(C)Nc1ncnc2c1cnn2-c1ccc(C)c(C)c1 (stereo not drawn)	nt	nt	nt	nt	nt	6.7µM
O=c1oc2ccccc2cc1-c1nc(-c2ccccc2)no1	11µM	0.45µM	?	1.1µM	i	0.54µM
COc1ccc(Cn2c(C(=O)O)c(CNC3CCCCC3)c3ccc(C)cc32)cc1	nt	nt	nt	nt	nt	i
CC(C)c1ccc(/C=N/Nc2cc(N3CCOCC3)nc(N3CCOCC3)n2)cc1	i	i	i	i	i	i
c1ccc(-c2nc3ccccc3s2)nc1	16µM	1.4µM	?	1.4µM	i	3.8µM
Cc1ccc2nc(COc3ccccc3NC(=O)c3ccccc3C)cc(=O)n2c1	nt	nt	nt	nt	nt	i
CC(=O)Nc1ccc(N=Nc2c(C)[nH]n(C(N)=S)c2=O)cc1	i	i	?	?	i	15.1µM
CNC(=O)c1ccc(NC(=O)Nc2ccccc2)cc1	nt	?	?	?	i	?
COc1ccc2nc(/C=N/NC(=O)[C@H](C)NC(=O)OC(C)(C)C)ccc2c1	?	i	?	i	nt	5.36µM
Clc1ccc(CNCc2cccs2)c(Cl)c1	i	i	i	i	i	i
COc1cccc(C(=O)Cn2c(NCCO)nc3ccccc32)c1	i	i	i	i	i	i
CCOC(=O)Cn1c(S(=O)(=O)Cc2ccc(F)cc2)nc(-c2ccccc2)c1-c1ccccc1	7.08µM	i	i	i	nt	i
Cc1ccc(CNC(=O)C(Cc2ccccc2)NS(=O)(=O)c2cccs2)cc1 (stereo not drawn)	18µM	i	i	i	i	i
CSc1nc(-c2ccc(Cl)cc2)nn1S(=O)(=O)c1ccccc1	13µM	?	i	?	i	13µM
N#CCSc1nnc(-c2sc3ccccc3c2Cl)o1	i	i	i	i	i	16.9µM
Cc1ccc(-c2cc(-c3ccccc3)no2)cc1	nt	0.63µM	?	0.32µM	?	0.3µM
SMILES	SMN2 splice up	NPC1 promoter act	ELG1 genotoxic	Rab9 prom act	uPA generation	FLuc counter
O=C(COc1ccc(Cl)cc1)Nc1nc(-c2cccs2)cs1	i	i	i	i	i	?
Cc1cc(=O)[nH]c(SCC(=O)Nc2ncc(S(=O)(=O)c3ccc([N+](=O)[O-])cc3)s2)n1	nt	i	i	i	i	?
COc1cccc(-c2nc(-c3ccccn3)no2)c1OC	13µM	3.5µM	9.2µM	2.5µM	i	13µM
Cc1cccc(N2CCN(Cc3cc(=O)oc4cc(C)ccc34)CC2C)c1 (stereo not drawn)	i	nt	nt	nt	nt	i
CN(C)/C=N/c1ncc(C(=O)c2ccc(-c3ccccc3)cc2)s1	i	i	i	i	i	21µM
COc1ccc2oc(=O)cc(CN3CCN(C(=O)c4ccccc4)CC3)c2c1	i	nt	nt	nt	nt	i
N#C/C(=C\c1ccc(-c2ccccc2C(=O)O)o1)c1nc2ccccc2[nH]1	i	i	i	i	i	12µM
Cc1ccc(S(=O)(=O)NCc2nc(-c3ccccc3)no2)cc1	nt	i	i	i	i	i
Cc1cccc(N2CCN(C(=O)C3CCN(S(=O)(=O)c4ccc5c(c4)oc(=O)n5C)CC3)CC2)c1C	i	nt	nt	nt	nt	i
O=C1C(=O)C(c2ccccc2)C(=O)C1c1ccccc1 (stereo not drawn)	nt	nt	nt	nt	i	nt
